Reference: PubChem BioAssay (NCATS)
Results filed as inconclusive are left out. Activity calls are given as the source filed them. The call rests on the fitted dose curve; in most records, active means well fitted curve in the direction sought with a large enough effect; inconclusive means small, poorly fitted or top-dose-only effect, or another doubt; inactive means no such curve, though single readings can be large; an effect the other way counts as inactive or inconclusive.

What was measured:
[1] = Cell Viability - LYMP2-002 (AID 977);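 further: series mostly up to about 92 µM; compound exposure lasted 24 h at 37 °C; plate controls were DMSO only for no effect and 92 µM tetraoctylammonium bromide for full effect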
Method in brief: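 Human lymphoblastoid cells, 2500/well, complete medium; 5 h 37 C settle; compound 24 h 37 C; CellTiter-Glo, 30 min RT; luminescence. Decrease in ATP = cytotoxicity; AC50 via Hill equation.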

[2] = Cell Viability - LYMP2-006 (AID 978);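 further: series mostly up to about 92 µM; cells exposed to compound for 24 hours; on the % scale 0 is the no-effect control and ±100 the full control effect; nearly all actives have a fitted effect of over 60% in size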
Method in brief: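 In this cytotoxicity screen, the human lymphoblastoid line grew in complete medium with test compounds for 24 hr at 37 C. Cellular ATP served as the viability signal.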

[3] = Cell Viability - LYMP2-007 (AID 979);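 further: cells exposed to compound for 24 h before reading; 0% = DMSO only and the negative end = 92 µM tetraoctylammonium bromide; nearly all actives have a fitted effect of over 60% in size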
Method in brief: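 Cells are seeded at 2500 per well and rested 5 hr. Compounds are then added over a concentration series for 24 hr at 37 C. CellTiter-Glo is added for 30 min at room temperature before luminescence reading.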

[4] = Cell Viability - LYMP2-008 (AID 980); further: on the % scale 0 is the no-effect control and ±100 the full control effect; nearly all actives have a fitted effect of over 60% in size
Method in brief: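 Cells seeded at 2500/well and rested 5 hr at 37 C; compounds added over a concentration range and incubated 24 hr at 37 C; CellTiter-Glo added, 30 min at room temperature; luminescence read and AC50 fitted with Hill model.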

[5] = Cell Viability - LYMP2-010 (AID 981);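 further: cells exposed to compound for 24 hours at 37 °C; on the % scale 0 is the no-effect control and ±100 the full control effect; nearly all actives have a fitted effect of over 55% in size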
Method in brief: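 Steps: seed 2500 LYMP2-010 cells per well; incubate 5 hr at 37 C; add compound; incubate 24 hr at 37 C; add CellTiter-Glo, wait 30 min at room temperature; read luminescence. Concentration-response fitted to Hill equation for AC50.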

[6] = Cell Viability - LYMP2-012 (AID 982);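 further: cellular ATP by luciferase luminescence where a drop means cytotoxicity; cells exposed to compound for one day before reading; 0% = DMSO only and full loss = 92 µM tetraoctylammonium bromide; nearly all actives have a fitted effect of over 55% in size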
[7] = Cell Viability - LYMP2-014 (AID 983);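 further: series mostly up to about 92 µM; plate controls were DMSO only for no effect and 92 µM tetraoctylammonium bromide for full effect; nearly all actives have a fitted effect of over 50% in size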
Method in brief: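 Cells are plated at 2500/well and left 5 hr at 37 C. Compounds are added across a concentration range and incubated 24 hr at 37 C in complete medium. CellTiter-Glo is added, and luminescence is read after 30 min at room temperature.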

[8] = Cell Viability - LYMP2-016 (AID 984);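 further: cells exposed to compound for 24 hours at 37 °C; on the % scale 0 is the no-effect control and ±100 the full control effect; nearly all actives have a fitted effect of over 55% in size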
Method in brief: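 Concentration-dependent ATP depletion measured in LYMP2-016 lymphoblastoid cells, 24 h, 37 C; luciferase-based luminescent detection; Hill-equation AC50.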

[9] = Cell Viability - LYMP2-018 (AID 985);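 further: compound exposure lasted 24 hr at 37 °C; plate controls were DMSO only for no effect and tetraoctylammonium bromide at 92 µM for full effect; nearly all actives have a fitted effect of over 50% in size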
Method in brief: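 Seed 2500 lymphoblastoid cells per well, incubate 5 hr at 37 C, add compound and incubate 24 hr at 37 C, add CellTiter-Glo, wait 30 min at room temperature, then read luminescence.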

[10] = Cell Viability - LYMP2-020 (AID 986);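 further: series mostly up to about 92 µM; plate controls were DMSO only for no effect and tetraoctylammonium bromide at 92 µM for full effect; nearly all actives have a fitted effect of over 55% in size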
Method in brief: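 Seed 2500 cells per well and incubate 5 hr at 37 C. Add compounds at a concentration series and incubate 24 hr at 37 C. Add CellTiter-Glo, wait 30 min at RT, read luminescence, and fit a Hill curve for AC50.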

[11] = Cell Viability - LYMP2-022 (AID 987)
Method in brief: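 Cells were seeded at 2500 per well, rested 5 hr at 37 C, and treated with titrated compounds for 24 hr at 37 C. Cellular ATP was then quantified by luciferase luminescence, and AC50 values were derived from Hill-modelled concentration-response curves.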

[12] = Cell Viability - LYMP2-024 (AID 988);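 further: plate controls were DMSO only for no effect and 92 µM tetraoctylammonium bromide for full effect; nearly all actives have a fitted effect of over 60% in size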
Method in brief: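 qHTS cytotoxicity, human lymphoblastoid line, complete medium; 24 h cpd treatment, 37 C; CellTiter-Glo ATP luminescence readout; tetraoctylammonium bromide positive control; AC50 via Hill fit.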

[13] = Cell Viability - LYMP2-026 (AID 989); further: on the % scale 0 is the no-effect control and ±100 the full control effect; nearly all actives have a fitted effect of over 50% in size
Method in brief: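 Cells are seeded at 2500 per well and held 5 hr at 37 C. Compounds are added in concentration series for 24 hr, then CellTiter-Glo reagent is applied and luminescence read.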

[14] = Cell Viability - LYMP1-002 - Assay at 24 hr (AID 993); further: on the % scale 0 is the no-effect control and ±100 the full control effect
Method in brief: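 Acute toxicity is measured as concentration-dependent loss of cellular ATP in a human lymphoblastoid line (Coriell LYMP1-002) after 24 h treatment in complete medium. ATP is quantified by luciferase luminescence and AC50 derived by Hill modelling.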

[15] = Cell Viability - LYMP1-002 - Assay at 40 hr (AID 994)
Method in brief: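 Cells are plated at 2500 per well and rested 5 hr at 37 C. Compounds are added and incubated 40 hr at 37 C. CellTiter-Glo reagent is added for 30 min at room temperature before luminescence is read.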

[16] = target: Rap guanine nucleotide exchange factor 3 (Homo sapiens) (UniProt O95398); experiment: Confirmatory qHTS for antagonist of cAMP-regulated guanine nucleotide exchange factor 3 (EPAC1) (AID 1645880)
Method in brief: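 Released BODIPY-GDP fluoresces less than Rap1-bound BODIPY-GDP; the signal is followed at 480/540 nm at 5-min intervals over 30 min, after 5 min at room temperature. Reactions contain 100 nM EPAC1, 250 nM RAP1B-BODIPY-GDP and 50 uM GDP; results are normalized to ATA and DMSO.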

[17] = target: Rap guanine nucleotide exchange factor 3 (Homo sapiens) (UniProt O95398); experiment: Counterscreen qHTS for antagonist of cAMP-regulated guanine nucleotide exchange factor 3 (EPAC1) (AID 1645888); further: % of control where 0% means no effect
Method in brief: (§1)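 Rap1B–BODIPY-GDP (250 nM) with 50 uM GDP; compounds pin-transferred to 9.74 nM–152 uM final (activator) or from 7.32 nM upwards (inhibitor). Fluorescence Ex/Em 480/540 nm read at 5 and 30 min, then after adding cAMP or buffer, at room temperature.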

[18] = target: Rap guanine nucleotide exchange factor 3 (Homo sapiens) (UniProt O95398); experiment: Counterscreen qHTS for agonist of cAMP-regulated guanine nucleotide exchange factor 3 (EPAC1) (AID 1645889); further: % of control where 0% means no effect; nearly all actives have a fitted effect of over 40% in size
Method in brief: as §1

Chain of Rap guanine nucleotide exchange factor 3 (Homo sapiens) (O95398 whole entry, looked up): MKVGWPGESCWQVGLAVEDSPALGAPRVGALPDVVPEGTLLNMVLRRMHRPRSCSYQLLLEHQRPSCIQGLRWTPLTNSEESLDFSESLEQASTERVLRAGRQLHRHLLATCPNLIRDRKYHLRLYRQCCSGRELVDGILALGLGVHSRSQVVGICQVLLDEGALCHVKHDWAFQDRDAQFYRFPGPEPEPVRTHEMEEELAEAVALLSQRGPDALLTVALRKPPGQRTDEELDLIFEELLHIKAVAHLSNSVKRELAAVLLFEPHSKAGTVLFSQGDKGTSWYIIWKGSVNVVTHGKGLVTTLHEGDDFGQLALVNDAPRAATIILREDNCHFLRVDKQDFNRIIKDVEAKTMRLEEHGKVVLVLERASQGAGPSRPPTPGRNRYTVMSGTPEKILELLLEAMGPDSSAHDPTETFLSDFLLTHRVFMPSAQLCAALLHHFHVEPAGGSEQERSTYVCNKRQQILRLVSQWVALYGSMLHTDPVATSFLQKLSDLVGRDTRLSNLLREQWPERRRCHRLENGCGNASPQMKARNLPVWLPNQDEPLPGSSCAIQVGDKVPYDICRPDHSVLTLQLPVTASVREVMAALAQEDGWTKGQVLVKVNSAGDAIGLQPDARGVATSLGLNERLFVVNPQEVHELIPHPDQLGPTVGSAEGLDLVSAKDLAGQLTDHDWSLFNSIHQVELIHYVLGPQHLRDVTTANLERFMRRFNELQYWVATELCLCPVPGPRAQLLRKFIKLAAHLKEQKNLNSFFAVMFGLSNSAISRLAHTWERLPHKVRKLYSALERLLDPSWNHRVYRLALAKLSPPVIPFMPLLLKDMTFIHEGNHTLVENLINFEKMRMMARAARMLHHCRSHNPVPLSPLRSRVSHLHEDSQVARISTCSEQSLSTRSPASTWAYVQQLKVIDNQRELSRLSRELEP

CC(C)(c1cc(Br)c(O)c(Br)c1)c1cc(Br)c(O)c(Br)c1
inactive: outcome [1] | outcome [2] | outcome [3] | outcome [4] | outcome [5] | outcome [6] | outcome [7] | outcome [8] | outcome [9] | outcome [10] | outcome [11] | outcome [12] | outcome [13] | outcome [14] | outcome [15]

Cc1ccc(P(=O)(CSC(=N)N)c2ccc(C)cc2)cc1
inactive: Potency [16] | outcome [17] | activation [18] -0.0561% [at 30.8 µM]
